According to article PMC6919601, “Identification of Plasmodium dipeptidyl aminopeptidase allosteric inhibitors by high throughput screening” (PLoS ONE, 2019):
Where “and” joins values, the source holds several entries; their conditions need not be identical. Equal values may be shown once. Hit rate of the full screen: of about 110,000 compounds, about 230 (0.21%) showed an effect of 50% or more. The sample as a whole holds a higher share of strong results than the screen did.

target: DPAP1 (Plasmodium falciparum, UniProt Q8IIJ9); test: primary screen, percent inhibition; read by cleavage of a fluorogenic dipeptide substrate; higher = more effect of the substance; set-up: species or system P. falciparum D10 trophozoite lysates; single well
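Further: 30 min substrate incubation versus DMSO and 10 µM JCP410 controls.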

DPAP1, sequence (Q8IIJ9 whole entry, looked up): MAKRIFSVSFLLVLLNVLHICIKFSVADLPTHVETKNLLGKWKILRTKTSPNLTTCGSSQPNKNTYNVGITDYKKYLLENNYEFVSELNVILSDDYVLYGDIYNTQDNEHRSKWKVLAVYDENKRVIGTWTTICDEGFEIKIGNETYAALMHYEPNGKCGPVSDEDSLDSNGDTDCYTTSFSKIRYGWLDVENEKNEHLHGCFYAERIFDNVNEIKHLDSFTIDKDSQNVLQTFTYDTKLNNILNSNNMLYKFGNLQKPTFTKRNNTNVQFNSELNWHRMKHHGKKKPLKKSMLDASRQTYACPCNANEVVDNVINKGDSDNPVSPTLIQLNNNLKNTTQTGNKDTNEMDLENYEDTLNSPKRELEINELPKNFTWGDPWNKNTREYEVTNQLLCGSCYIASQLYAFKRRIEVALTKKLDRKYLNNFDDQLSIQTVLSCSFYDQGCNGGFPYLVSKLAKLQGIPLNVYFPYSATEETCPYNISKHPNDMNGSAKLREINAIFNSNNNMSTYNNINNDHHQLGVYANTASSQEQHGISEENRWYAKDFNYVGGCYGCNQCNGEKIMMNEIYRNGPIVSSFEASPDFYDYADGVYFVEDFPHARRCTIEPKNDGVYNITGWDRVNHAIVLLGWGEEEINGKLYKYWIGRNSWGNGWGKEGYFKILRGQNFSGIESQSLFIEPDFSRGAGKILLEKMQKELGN

SMILES	% Inhibition @ 10 uM
Cc1nnc(N2CCC(C(=O)NCCc3ccc(Cl)cc3)CC2)c2nn(-c3ccccc3)c(C)c12	0.58%
Cc1ccc(S(=O)(=O)Nc2nnc(C)s2)cc1	-1.77%
Cc1cc(C)c2c(n1)nn1c(C3CC3)cc(C(F)(F)F)nc21	2.54%
N#Cc1c(C(F)(F)F)cc(-c2cccs2)nc1SCC(=O)N1CCOCC1	72.6%
Cc1ccc(-c2cc(C(=O)N3CCN(C(=O)c4ccco4)CC3)[nH]n2)c(C)c1	2.62%
CC1C(C#N)=C(SCC(=O)c2ccc(Cl)cc2)N=C2CC(C)(C)CC(O)=C21 (stereo not shown)	45.5%
O=C(O)c1cc(C(=O)O)cc(N2C(=O)c3ccc([N+](=O)[O-])cc3C2=O)c1	1.64%
COc1ccccc1N1C(=O)CC(N2CCN(C)CC2)C1=O (stereo not shown)	-6.08%
CCCN1CCC(N2CCC(C)CC2)CC1	-3.74%
COCc1cc(C)nc(S)c1C#N	43.7% and 44.2%
CC(=O)N/C(=C\c1ccccc1)C(=O)Nc1ccc(Cl)cc1	-6.99%
CCC(=O)/N=c1/n(C)c2ccccc2n1CCOc1ccccc1	0.512%
CCOc1ccc(C(=O)CCN(C)CC(=O)O)cc1	89.9%
O=C1N=C(N2CCN(Cc3ccccc3)CC2)S/C1=C\c1ccccc1	-2.82%
Cn1cccc1/C=C1/CCC(C2CCCC2)C1=O (stereo not shown)	-5.51%
COc1cccc(CNC(=O)CNC(=S)N(Cc2ccccc2)Cc2cccnc2)c1	-0.406%
CCC1(C)Cc2c(sc3nc(SCC(=O)c4ccccc4)nc(N)c23)CO1 (stereo not shown)	0.992%
Cc1cc(C)nc(SC(=O)c2ccc(Cl)cc2Cl)n1	-5.13%
COC(=O)C(O)(c1ccc(N)cc1)C(F)(F)F (stereo not shown)	0.937%
CSC1=C(C#N)C2(CCCCC2)C(C#N)C(=O)N1 (stereo not shown)	-0.736%
CC(=O)Nc1ccc(Oc2ccc(NC(C)=O)c(NC(C)=O)c2)cc1	70.7%
N#CC1=C2SCN(C3CCCCC3)CN2C(=O)CC1c1ccccc1F (stereo not shown)	37.8%
CCC1CCC(NCc2ccncc2)CC1 (stereo not shown)	-3.42%
CCOC(=O)N1CCN(C(=O)CSc2nnc(Cc3cccn3C)n2-c2ccc(OC)cc2)CC1	-5.76%
CC(Sc1nc(-c2cccnc2)ccc1C#N)C(=O)O (stereo not shown)	-3.63%
CCc1[nH]c2ccccc2c1C(C)c1cccnc1 (stereo not shown)	-4.49%

SMILES	% Inhibition @ 10 uM
O=C(CC1SC(=O)N(Cc2cccc3ccccc23)C1=O)Nc1nccs1 (stereo not shown)	-2.82%
CCCCN(CC)C(=O)c1noc2c1COc1ccccc1-2	-1.72%
Cc1cc2c(c(S)n1)C(=O)O/C2=C\c1c[nH]nc1-c1cccs1	43.6%
O=C1C(Nc2cccc(O)c2)=C(N2CCCCC2)C(=O)c2ccccc21	0.162%
Cc1cc(-c2ccc([N+](=O)[O-])cc2)nc2ccc3ccccc3c12	-0.239%
CCn1c(C(=O)N2CCC(C(=O)NCCOC)CC2)cc2sccc21	4.95%
Cc1nc(NC(=O)c2ccccc2Cl)ccc1Br	-2.67%
Cc1cc(C)n(CC(O)Cn2c3ccccc3c3ccccc32)n1 (stereo not shown)	-10.2%
C=CCOc1ccc(C2c3c(oc4ccccc4c3=O)C(=O)N2c2nc(C)c(C(=O)OC)s2)cc1 (stereo not shown)	3.12%
COc1ccc(N(C(C)C(=O)Nc2ccc(C(C)C)cc2)S(C)(=O)=O)cc1 (stereo not shown)	-1.57%
Cc1nc2c(C(=O)n3ccnc3)cnn2c(C)c1Cc1ccccc1Cl	-0.406%
CC(C)C[C@H](NC(=O)c1cc2cc(OCCN3CCOCC3)ccc2o1)C(=O)NC1COCC1=O (stereo partly shown)	-8.26%
CCOc1cc(CN2CCN(C)CC2)ccc1O	2.33%
Cc1ccc2c(c1)-c1onc(C(=O)NCCC(C)C)c1CO2	1.14%
Cn1nc(C(=O)NCc2ccc3c(c2)OCO3)c2c1-c1ccccc1S(=O)(=O)C2	-3.8%
CCCc1nc(N)c(C#N)c(-c2ccccc2)c1CC	-0.631%
CCc1nn(-c2cc(Oc3ccc(C)cc3)ncn2)c(N)c1C(N)=O	60.5%
COc1ccc(-c2cc(C(F)(F)F)nc(SCC(=O)N3CCOCC3)n2)cc1	-8.55%
C=C(C)COc1ccc2cc(-c3nc4ccccc4s3)c(=O)oc2c1	6.22%
CC1(C)OCCN1C(=O)C(=O)c1c[nH]c2ccccc12	-2.68%
COc1cc(/C=C2\N=C(c3cc(OC)c(OC)c(OC)c3)OC2=O)cc(OC)c1OC	0.607%
Cc1ccc(NC(=O)C(Cc2ccc([N+](=O)[O-])cc2)N2C(=O)c3ccccc3C2=O)cc1[N+](=O)[O-] (stereo not shown)	-2.47%
Cc1ccc2oc(=O)c3cc(C(=O)Nc4cc(C)on4)sc3c2c1	-0.646%
COc1ccc(CN2CCN(Cc3cccc(C)c3)CC2)c(OC)c1OC	53.3%
CC(C)Oc1ccc(C(=O)CCNC(C(=O)O)C(C)C)cc1 (stereo not shown)	59.7%
Cc1cc2ccccc2n1CCNC(=O)C(c1ccccc1)c1ccccc1	-4.89%

SMILES	% Inhibition @ 10 uM
CCOC(=O)C1=C(CN2CCN(C)CC2)NC(=O)NC1c1cccc(OC)c1OC (stereo not shown)	3.75%
N#Cc1c(C(F)(F)F)cc(-c2cccs2)nc1SCC(=O)O	9.42%
Cc1ccc(-c2cc(C(F)F)n3ncc(C(=O)n4c(C)nc5ccccc54)c3n2)cc1	50%
CCC1CCC(NCCN(C)C)CC1 (stereo not shown)	-3.42%
CCCNS(=O)(=O)c1cc(-c2cc(C)no2)ccc1OC	-8.89%
NC(=O)c1c(NC(=O)C2CC2)sc2c1CCCCC2	50.4%
CC(C)(C)C1CCC(OC(=O)CCC(=O)Nc2ccccc2)CC1 (stereo not shown)	3.16%
CCOC(=O)c1sc(N2C(=O)c3oc4ccccc4c(=O)c3C2c2ccc(O)c(OC)c2)nc1C (stereo not shown)	2.16%
C=CCOc1ccc(C(=O)C2=C(O)C(=O)N(c3ccccn3)C2c2ccc(F)cc2)cc1 (stereo not shown)	2.86%
CCOC(=O)c1cnn2c(C(F)(F)F)cc(C)nc12	-3.53%
N#Cc1c(C(F)(F)F)cc(-c2cccs2)nc1SCC(=O)N1CCCCC1	87%
N#Cc1sc2nc(-c3cccs3)cc(C(F)(F)F)c2c1N	-2.32%
CCn1c(=S)[nH]c2sc3c(c2c1=O)CCC3	64.7%
Cc1cc(C)c(C#N)c(SCc2ccccc2)n1	-0.305%
Cc1nn(C)cc1CN(C)C(=O)c1cc2nc(-c3ccccc3)cc(C(F)(F)F)n2n1	4.59%
CC1=CC2=NC(=O)/C(=C\c3ccc(-c4ccccc4Cl)o3)C(=N)N2O1	-1.65%
CC1(C)CC2=NC(S)=C(C#N)C(c3cccnc3)C2=C(O)C1 (stereo not shown)	67.3%
COc1ccc(C(=O)NCc2nnc(SCC(=O)Nc3nnc(C)s3)o2)cc1	84%
CC(CCCC(C)(C)O)NC(C)Cc1ccc(F)cc1 (stereo not shown)	4.68%
CCCc1nc2ccccc2n1Cc1ccccc1OC	0.913%
CC1CCCCN1CCNc1ncnc2onc(-c3ccc(Cl)cc3)c12 (stereo not shown)	-3.95%
COc1cccc2c(O)c(C(=O)O)cnc12	0.51%
COc1ccccc1CNC(=O)c1noc2c1CSc1ccccc1-2	62.7%
CCOc1ccc(C2CC(=O)N3CN(Cc4cccnc4)CSC3=C2C#N)cc1 (stereo not shown)	56%
S=c1[nH]c(=S)c2c3c(sc2[nH]1)CCC3	85.2%
N#CC1=C2SCN(Cc3ccccc3)CN2C(=O)CC1c1ccc(Cl)cc1 (stereo not shown)	42.2%

SMILES	% Inhibition @ 10 uM
O=C(c1cccnc1)c1conc1C(=O)c1ccc(Br)cc1	91.9%
COc1ccc(Br)cc1C1CC(=O)N2CN(C)CSC2=C1C#N (stereo not shown)	58.8%
Fc1ccc2[nH]c3nc(S)nnc3c2c1	56%
Cc1nn(-c2ccccc2)c2sc(C(N)=O)cc12	6.83%
CC1CCc2c(sc(NC(=O)C(C)Oc3cccc(Cl)c3)c2C(N)=O)C1 (stereo not shown)	2.45%
CC(C)CCNC(=O)c1noc2c1COc1ccccc1-2	88.5%
CCc1c(O)n(-c2ccccc2)c(=S)[nH]c1=O	0.526%
CCCCNC(=O)c1cc(-c2ccc(F)cc2)on1	4.5%
COc1cc(NC(=O)C(C)Oc2ccccc2)cc(OC)c1 (stereo not shown)	-2.8%
NC(=O)C1CCCN(C2CCc3ccccc3C2)C1 (stereo not shown)	-1.5%
COc1ccc(N2CCN(C(=O)CN(C)S(=O)(=O)c3ccc(C)cc3)CC2)cc1	-5.35%
COc1ccc(-n2c(=S)[nH]c3sc4c(c3c2=O)CCC4)cc1	84.1%
COCC(=O)Nc1nc2nccc(C)n2n1	-1.31%
CCN1CCN(C(=O)CS(=O)(=O)Cc2nc(-c3ccc(C)cc3)oc2C)CC1	-3.7%
Cc1cc(-c2ccc(N)cc2)nc2ccc3ccccc3c12	52.7%
CCOC(=O)c1c(C)nc(C)c(C(=O)OCC)c1-c1ccccc1	1.57%
CC(=O)Nc1sc2c(c1C(N)=O)CCCCCC2	2.65%
CCc1nn(-c2cc(Oc3ccccc3)ncn2)c(N)c1C(N)=O	0.686%
CC(=O)c1ccc(N2CCN(Cc3ccc(C)cc3C)CC2)cc1	-5.11%
COc1cc(CN2CCc3c([nH]c4ccccc34)C2)cc2c1OCO2	-5.11%
COc1cc(C2CC(=O)N3CN(Cc4ccco4)CSC3=C2C#N)ccc1O (stereo not shown)	17.5%
CCOc1ccc(C(=O)NCC2CCN(C(=O)c3ccc(OCC)cc3)CC2)cc1	5%
CC1(C)CC2=NCC(=O)NC2=C(O)C1	59.8%
CSC1=C(C#N)C(C)C2=C(O)CC(C)(C)CC2=N1 (stereo not shown)	2.76%
CCCN(CCC)CCNC(=O)c1cn(C)c(=O)c2cc(OC)c(OC)cc12	-2.49%
